Data on 14 compounds can be found in PubChem BioAssay.

Assay [1] concerns TRPC4 beta (transient receptor potential cation channel C4), mouse. Briefly: TRPC4 cation channel opening, retest – cell-based, Fluo4 calcium, HEK293 TRPC4beta/mu-opioid, duplicates, 10 µM, confirmation (AID 2426;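 active means fluorescence ratio normalized to control raised more than 50% in primary screen plus both repeat runs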). Conditions: Fluo4 calcium fluorescence, at 10 µM; active compounds read high.
Assay [2] relates to transient receptor potential cation channel C4 beta (TRPC4), mouse. Briefly: TRPC4 cation channel opening, second retest – cell-based, second round, Fluo4, HEK293 TRPC4beta/mu-opioid, 1 µM, confirmation (AID 2461;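 active means primary screen active and over 50% activation in each of two duplicate runs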). Conditions: Fluo4 calcium fluorescence, at 1 µM; active compounds read high.
In assay [3] the test system is TRPC4 (transient receptor potential cation channel C4 beta), mouse. Nature of the assay: potentiation of DAMGO EC20 TRPC4 response – cell-based, second round, Fluo-4, HEK293 TRPC4beta/mu-opioid, 1 µM, confirmation (AID 2554;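 active means primary screen hit whose fluorescence ratio, in both repeats, exceeds the weak agonist control mean by 3 SD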). To be noted: DAMGO EC20, Fluo-4 calcium flux, at 1 µM; active compounds read high. Background: Calcium assays in cells follow changes in intracellular calcium, usually with a dye or a luminescent sensor.

Assay [4] deals with TRPC4 beta (transient receptor potential cation channel C4), mouse. Briefly: potentiation of DAMGO EC20 TRPC4 response – cell-based, Fluo-4, HEK293 TRPC4beta/mu-opioid, confirmation (AID 2555;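 active means primary screen hit whose calcium fluorescence ratio, in both repeats, exceeds the weak agonist control mean by 3 SD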). To be noted: DAMGO EC20, Fluo-4 calcium flux, at 10 µM; active compounds read high.
Assay [5] has as its target Short transient receptor potential channel 4 (Mus musculus) (UniProt Q9QUQ5). Nature of the assay: blockers of DAMGO-evoked TRPC4 calcium flux – cell-based, Fluo4, HEK293 TRPC4beta/mu-opioid, confirmation (AID 2636). To be noted: at 10 µM; active compounds read high.
The target is the same in assay [6]. Briefly: blockers of DAMGO-evoked TRPC4 calcium flux – cell-based, second round, Fluo4, HEK293 TRPC4beta/mu-opioid, 1 µM, confirmation (AID 2637;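 active means calcium signal ratio cut to more than 3 SD under the fully stimulated control mean yet still positive, in both repeats and the primary screen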;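 on inhibition: percent of integrated ratio relative to wells lacking test compound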). Conditions: at 1 µM; active compounds read high.
For assay [7] the target is unchanged. Nature of the assay: calcium entry via TRPC4 opening agents – cell-based, HEK293 TRPC4/mu-opioid, Fluo-4 calcium, dose response (AID 434937;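 active means primary screen activator hit with a dose response curve and TRPC4 channel activation at any tested dose; inactive means no activation, no dose response, or not a primary hit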).
The target is the same in assay [8]. Briefly: potentiation of DAMGO-evoked TRPC4 calcium signal – cell-based, HEK293 TRPC4/mu-opioid, Fluo-4 calcium, EC20 DAMGO, dose response (AID 434941;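 active means earlier screen potentiator hit that boosts the TRPC4 ion channel at some dose, with a dose response; inactive means no potentiation, no dose response, or not a prior hit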;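 further: calcium entry triggered by an EC20 dose of DAMGO at the co-expressed mu-opioid receptor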).
Assay [9] concerns the target Short transient receptor potential channel 6 (Mus musculus) (UniProt Q61143). Briefly: TRPC6 blockade by TRPC4 inhibitor hits – cell-based, HEK293, membrane potential dye, duplicate, selectivity assay for TRPC4 inhibitor project, confirmation (AID 434948;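 active means active in primary screen and both duplicates, each dropping signal beyond three positive-control SD with fluorescence still positive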). To be noted: HEK293 TRPC6, membrane potential dye fluorescence, at 10 µM, stimulated with maximal-effect acetylcholine; active compounds read high.

Assay [10] shares this target. Briefly: TRPC6 opening by TRPC4 activator hits – cell-based, HEK293, membrane potential dye, duplicate, selectivity assay for TRPC4 activator project, confirmation (AID 434950;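 active means membrane potential signal rise above negative control mean plus 3 SD in both duplicates, also active in the earlier TRPC4 screen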). Conditions: HEK293 TRPC6, membrane potential fluorescence, at 10 µM; activation: active compounds read high; outcome: activation.
Assay [11] shares this target. Nature of the assay: positive modulators of mouse TRPC6 channel – HEK293 cells, membrane potential dye, duplicate, selectivity assay for TRPC4 potentiator project, confirmation (AID 434952;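 active means compound raising the membrane signal above positive-control mean plus 3 SD in both repeats, and a primary screen hit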). To be noted: HEK293 TRPC6, membrane potential dye fluorescence, at 10 µM, maximal acetylcholine added after compound; active compounds read high.
In assay [12] the target is Short transient receptor potential channel 4 (Mus musculus) (UniProt Q9QUQ5). Briefly: calcium flux activators in TRPC4/5HT1a cells, counter-screen for TRPC4 activator project, cell-based, second counter screen, HEK293 TRPC4/5HT1a, Fluo-4 (AID 434977;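 active means calcium signal rise above buffer-control mean plus 5 SD in both duplicates, and also a hit in the primary screen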). To be noted: Fluo-4 calcium flux, at 10 µM; active compounds read high.
Assay [13] can be described thus: serotonin-gated TRPC4 signal block – cell-based, second counter screen, HEK293 TRPC4/5HT1a, Fluo-4, counter-screen for TRPC4 inhibitor project, confirmation (AID 434978;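 active means primary screen active whose calcium signal fell more than 3 SD beyond the full-serotonin control mean in both duplicate plates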;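 on outcome: serotonin given first at submaximal then at maximal dose after compound preincubation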). Conditions: Fluo-4 calcium flux, at 10 µM, serotonin added to trigger calcium flux; active compounds read high. For orientation: Counterscreens check selectivity or assay interference.
Assay [14] relates to TRPC4 (mouse), co-expressed with 5HT1a in HEK293. Nature of the assay: enhancement of serotonin-evoked TRPC4 response – cell-based, second counter screen, HEK293 TRPC4/5HT1a, Fluo-4, counter-screen for TRPC4 potentiator project, confirmation (AID 434979;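 active means signal rise over 3 SD above mean of control wells given weak agonist, in both repeats and first screen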). Conditions: Fluo-4 calcium flux, at 10 µM, serotonin added at its EC20 dose; active compounds read high.
Assay [15] is described as follows: nonspecific calcium rise without TRPC4 – cell-based, HEK293 mu-opioid receptor line, counter-screen for TRPC4 activator project, confirmation (AID 449723;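 active means hit in primary screen, with calcium signal over 5 SD above buffer well mean in both duplicates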;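 further: counter screen cells carry the mu-opioid receptor alone and lack TRPC4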). Conditions: HEK293 mu-opioid cells, Fluo-4 calcium fluorescence, at 10 µM; active compounds read high.
Assay [16] is described as follows: nonspecific potentiation of DAMGO calcium response – cell-based, HEK293 mu-opioid receptor line, counter-screen for TRPC4 allosteric potentiator project, confirmation (AID 449724;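 active means calcium signal rise more than 3 SD above the low-dose agonist control mean, in both duplicate plates and the primary screen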;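 further: HEK293 cells carrying mu-opioid receptor only with no TRPC4 channel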). Conditions: HEK293 mu-opioid receptor cells, Fluo-4 calcium flux, at 10 µM, compound added before EC20 DAMGO stimulus; active compounds read high.

For some assays here: Measured potencies and affinities stand elsewhere. Calls of active or inactive are those of the source.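 How the source made its calls, unless noted: active means calcium signal cut by more than 3 SD below the full-agonist control yet still positive, in both repeats and the earlier primary screen; inactive means the rest.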

Sequence of Short transient receptor potential channel 6 (Mus musculus) (Q61143 whole entry, looked up): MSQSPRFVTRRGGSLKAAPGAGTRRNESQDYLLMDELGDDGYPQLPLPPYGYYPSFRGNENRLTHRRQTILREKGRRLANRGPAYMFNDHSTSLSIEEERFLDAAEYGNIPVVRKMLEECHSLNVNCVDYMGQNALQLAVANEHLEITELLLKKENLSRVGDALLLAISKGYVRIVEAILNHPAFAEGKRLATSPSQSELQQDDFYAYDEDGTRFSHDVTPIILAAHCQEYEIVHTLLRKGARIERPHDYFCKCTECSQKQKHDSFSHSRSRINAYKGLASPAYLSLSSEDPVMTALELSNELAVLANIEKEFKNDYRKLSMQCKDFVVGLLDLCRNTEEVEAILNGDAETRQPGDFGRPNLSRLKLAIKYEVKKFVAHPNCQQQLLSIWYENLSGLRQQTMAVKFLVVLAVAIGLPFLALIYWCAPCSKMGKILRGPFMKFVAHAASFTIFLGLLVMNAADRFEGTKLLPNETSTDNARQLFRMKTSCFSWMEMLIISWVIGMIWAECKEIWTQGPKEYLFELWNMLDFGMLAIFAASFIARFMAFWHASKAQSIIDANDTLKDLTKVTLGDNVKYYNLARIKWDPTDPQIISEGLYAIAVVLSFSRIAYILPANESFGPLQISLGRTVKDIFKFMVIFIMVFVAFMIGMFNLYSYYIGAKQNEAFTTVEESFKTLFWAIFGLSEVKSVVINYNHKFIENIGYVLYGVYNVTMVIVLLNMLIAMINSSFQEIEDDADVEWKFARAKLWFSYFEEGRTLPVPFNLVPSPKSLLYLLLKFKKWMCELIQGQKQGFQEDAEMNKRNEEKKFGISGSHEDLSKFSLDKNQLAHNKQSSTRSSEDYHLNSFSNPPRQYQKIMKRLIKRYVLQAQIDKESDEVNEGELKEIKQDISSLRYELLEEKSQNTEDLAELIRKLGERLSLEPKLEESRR
Sequence of Short transient receptor potential channel 4 (Mus musculus) (Q9QUQ5 whole entry, looked up): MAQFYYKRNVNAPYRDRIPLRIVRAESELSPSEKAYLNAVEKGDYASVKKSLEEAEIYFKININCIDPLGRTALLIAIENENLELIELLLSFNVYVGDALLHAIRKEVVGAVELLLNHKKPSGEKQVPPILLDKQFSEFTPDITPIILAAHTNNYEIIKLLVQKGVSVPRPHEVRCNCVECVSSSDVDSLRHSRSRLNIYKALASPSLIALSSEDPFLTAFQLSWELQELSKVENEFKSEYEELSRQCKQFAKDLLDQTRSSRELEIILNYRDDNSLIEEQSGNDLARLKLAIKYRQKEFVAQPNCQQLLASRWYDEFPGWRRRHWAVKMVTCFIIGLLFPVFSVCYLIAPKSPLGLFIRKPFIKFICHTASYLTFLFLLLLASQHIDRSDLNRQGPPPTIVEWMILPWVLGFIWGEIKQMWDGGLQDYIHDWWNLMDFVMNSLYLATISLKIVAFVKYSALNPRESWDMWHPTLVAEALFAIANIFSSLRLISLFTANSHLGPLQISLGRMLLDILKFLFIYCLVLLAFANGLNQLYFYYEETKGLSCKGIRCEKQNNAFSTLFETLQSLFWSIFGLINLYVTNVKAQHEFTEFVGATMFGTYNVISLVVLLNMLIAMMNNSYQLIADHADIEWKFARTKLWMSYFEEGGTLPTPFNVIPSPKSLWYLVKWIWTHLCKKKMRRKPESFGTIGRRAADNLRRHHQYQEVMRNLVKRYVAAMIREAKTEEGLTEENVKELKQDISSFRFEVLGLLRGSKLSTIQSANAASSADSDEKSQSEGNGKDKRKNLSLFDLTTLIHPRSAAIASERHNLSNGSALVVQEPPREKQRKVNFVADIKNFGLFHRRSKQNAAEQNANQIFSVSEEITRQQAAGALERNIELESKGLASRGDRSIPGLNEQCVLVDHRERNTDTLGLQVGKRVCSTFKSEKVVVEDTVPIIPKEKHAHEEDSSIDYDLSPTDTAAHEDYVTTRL

As usually defined, the inhibition is the relative decrease from the control value, in per cent. Take `COc1ccc(CN2CCN(Cc3ccc(C(F)(F)F)cc3)CC2)c(OC)c1`: the outcome in assay [1], in assay [2], in [3], in [4], in assay [7] and in assay [8] was inactive. The compound was classed as inactive in assay [9], in assay [10], in assay [11], in assay [12], in assay [14] and in assay [15]. For the same compound, in [16], the outcome was inactive. Moreover, the inhibition is 95% (active) in [5], 41% (active) in assay [6] and 23% (active) in assay [13].

In the case of `COc1ccc2nc(C)cc(NCc3ccc(F)cc3)c2c1`, the outcome in assay [1], in [2], in assay [3], in assay [4], in assay [6] and in assay [7] was inactive. The result in [8], in assay [10], in assay [11], in assay [12], in assay [13] and in [14] was inactive. For the same compound, the result in assay [15] and in assay [16] was inactive. In addition, the inhibition is 84% (active) in assay [5] and 56% (active) in assay [9].

Consider `CCOC(=O)c1cc(C#N)c(N2CCCCC2)nc1-c1ccccc1`, for which the result in assay [1], in [2], in [3], in assay [4], in [6] and in assay [7] was inactive. The result in assay [8], in assay [9], in assay [10], in assay [11], in assay [12] and in assay [13] was inactive. The outcome in assay [14], in assay [15] and in [16] was inactive. The inhibition in [5] is 93% (active).

As to `CN(Cc1cnn(C)c1)C(=O)c1ccc(OC2CCN(CCc3ccccc3)CC2)cc1`, the result in [1], in assay [2], in [3], in assay [4], in [7] and in assay [8] was inactive. The compound was called inactive in assay [9], in assay [10], in assay [11], in [12], in assay [13] and in assay [14]. Moreover, the result in assay [15] and in assay [16] was inactive. The inhibition in assay [5] was 88% (active); in assay [6] it was 59% (active).

On to `CSc1nsc(NC(=O)Cc2ccccc2)n1`, for which the outcome in [1], in [2], in assay [3], in assay [4], in assay [6] and in assay [7] was inactive. The result in [8], in assay [9], in assay [10], in [11], in [12] and in assay [13] was inactive. Further, the outcome in assay [14], in assay [15] and in assay [16] was inactive. In addition, the inhibition in assay [5] was 93% (active).

`c1ccc(NC(=NCc2ccco2)c2ccccc2)cc1`: the result in [1], in [2], in assay [3], in [4], in [7] and in assay [8] was inactive. The call in assay [9], in [10], in assay [11], in assay [12], in [13] and in [14] was inactive. The outcome in assay [15] and in assay [16] was inactive. Further, the results for the inhibition in assay [5] and in [6] were 94% (active) and 45% (active), respectively.

With `N=c1sccn1CC(=O)Nc1ccccc1Oc1ccccc1`, the result in assay [1], in [2], in assay [3], in [4], in assay [7] and in assay [8] was inactive. Also, the compound was called inactive in assay [10], in assay [11], in [12], in [14], in assay [15] and in assay [16]. For the same compound, the inhibition in [5] was 92% (active); in assay [6], 48% (active); in assay [9], 48% (active); in assay [13], 34.6% (active).

In the case of `O=C(CCN1CCc2ccccc2C(O)(c2ccccc2)C1)c1ccc2c(c1)OCCO2` (centres undefined), the outcome in assay [1], in [2], in assay [3], in [4], in assay [5] and in assay [6] was inactive. In addition, the result in assay [7], in [8], in assay [9], in assay [10], in [11] and in assay [12] was inactive. For the same compound, the outcome in assay [14], in assay [15] and in assay [16] was inactive. Moreover, the inhibition in assay [13] was 39.2% (active).

`CSC1=NC2(CCCCC2)C2=C(CCCC2)N1`: the outcome in [1], in assay [2], in assay [3], in assay [4], in assay [6] and in assay [7] was inactive. Also, the outcome in assay [8], in assay [9], in [10], in assay [11], in assay [12] and in assay [14] was inactive. Moreover, the outcome in assay [15] and in assay [16] was inactive. Also, the inhibition in assay [5] is 96% (active); in assay [13] it was 33% (active).

For the compound `CCOc1cc(CNCCCN2CCOCC2)cc(Br)c1OCC(=O)Nc1cccc(C(F)(F)F)c1`, the result in assay [1], in assay [2], in assay [3], in assay [4], in assay [7] and in assay [8] was inactive. Moreover, the call in assay [9], in assay [10], in assay [11], in assay [12], in assay [14] and in assay [15] was inactive. The outcome in assay [16] was inactive. The inhibition is 101% (active) in [5], 40% (active) in [6] and 30.5% (active) in assay [13].

As for `O=C(CSc1nc2[nH]ncc2c(=O)n1-c1ccccc1Br)NCc1ccccc1Cl`, the result in [1], in assay [2], in assay [3], in assay [4], in assay [5] and in assay [6] was inactive. Moreover, the outcome in [7], in assay [8], in [9], in assay [10], in [11] and in [12] was inactive. Further, the outcome in [13], in assay [14], in assay [15] and in assay [16] was inactive.

As to `C=CCc1ccccc1OCC(O)CN1CCN(c2ccccc2OC)CC1` (centres undefined), the result in assay [1], in [2], in assay [3], in [4], in [6] and in assay [7] was inactive. For the same compound, the result in assay [8], in assay [9], in [10], in assay [11], in assay [12] and in assay [14] was inactive. In addition, the outcome in assay [15] and in [16] was inactive. Moreover, the inhibition in assay [5] is 68% (active); in assay [13] it was 13.1% (active).

As for `Clc1cccc(COn2c(-c3ccc(Cl)cc3Cl)nc3ncccc32)c1`, the result in assay [1], in assay [2], in assay [3], in [4], in assay [7] and in assay [8] was inactive. Also, the compound was classed as inactive in assay [9], in [10], in assay [11], in [12], in assay [14] and in [15]. In assay [16], the result was inactive. Also, the results for the inhibition in assay [5], in assay [6] and in assay [13] were 83% (active), 45% (active) and 41.3% (active), respectively.

Take `CC(=O)N1CCN(c2ccccc2NC(=O)c2ccc3ccccc3c2)CC1`: the outcome in [1], in assay [2], in [3], in assay [4], in assay [7] and in assay [8] was inactive. Besides, the result in assay [9], in assay [10], in assay [11], in assay [12], in assay [14] and in assay [15] was inactive. In addition, the outcome in assay [16] was inactive. Moreover, the results for the inhibition in [5], in assay [6] and in assay [13] were 85% (active), 74% (active) and 36.5% (active), respectively.
